# HPGD inh: HPGD (human) dehydrogenase inhibition; purified HPGD, NADH fluorescence kinetic, PGE2 substrate; Potency, µM, for inactives: at the highest dose activity change, negative = inhibition, most hits filed as inhibitors; actives 4.3% (n = 150,000); active = well fitted inhibition curve with a large enough effect, not every such curve was filed as active; inconclusive = small, poorly fitted or top-dose-only effect, or another doubt; inactive = no such curve, though single readings can be large or run the other way; also: potency is read from the fitted curve at half-maximal effect; % is scaled to controls: 0 for no effect and ±100 for the full control effect
# Target sequence (P15428 whole entry, looked up): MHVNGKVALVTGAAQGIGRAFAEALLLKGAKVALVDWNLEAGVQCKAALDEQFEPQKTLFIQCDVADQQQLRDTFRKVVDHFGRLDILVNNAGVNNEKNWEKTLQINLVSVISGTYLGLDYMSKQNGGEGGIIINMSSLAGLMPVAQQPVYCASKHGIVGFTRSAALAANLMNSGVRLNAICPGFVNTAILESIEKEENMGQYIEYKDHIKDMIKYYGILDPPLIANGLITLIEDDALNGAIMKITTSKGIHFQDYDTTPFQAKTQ
#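 20 nM HPGD preincubated 15 min at room temperature with compound in 50 mM Tris-HCl pH 8, 0.01% Tween 20. Started with 1 mM NAD+ and 30 uM prostaglandin E2; NADH fluorescence (360/450 nm) read 5 times over 30-s intervals, last minus first.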
# ALDH1A1 block: inhibitors of human aldehyde dehydrogenase 1A1 | Purified ALDH1A1, NADH fluorescence, propionaldehyde substrate | Potency, µM (titrated, usually from 75.3 µM), for the others: top-dose activity, negative = inhibition, most hits filed as inhibitors | actives 7.3% (n = 220,000) | AID 1030; active = well fitted inhibition curve with a large enough effect, not every such curve was filed as active; inconclusive = small, poorly fitted or top-dose-only effect, or another doubt; inactive = no such curve, though single readings can be large or run the other way;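 also: potency is read from the fitted curve at half-maximal effect; plate controls were no enzyme wells and a reference inhibitor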
# GoLoco inh red: RGS12 GoLoco-Gai1 interaction inhibition. P63096. Gai1:RGS12 GoLoco peptide FP, rhodamine, 10 min. Potency, µM (doses to about 61.6 µM), without a hit: top-dose activity, negative = inhibition, hits mostly inhibitors. actives 0.44% (n = 230,000). AID 880; active = well fitted inhibition curve with a large enough effect, not every such curve was filed as active; inactive = no such curve, though single readings can be large or run the other way; also: potency is read from the fitted curve at half-maximal effect; % is scaled to controls: 0 for no effect and ±100 for the full control effect; nearly all actives have a fitted effect of over 30% in size
# Target sequence (P63096 whole entry, looked up): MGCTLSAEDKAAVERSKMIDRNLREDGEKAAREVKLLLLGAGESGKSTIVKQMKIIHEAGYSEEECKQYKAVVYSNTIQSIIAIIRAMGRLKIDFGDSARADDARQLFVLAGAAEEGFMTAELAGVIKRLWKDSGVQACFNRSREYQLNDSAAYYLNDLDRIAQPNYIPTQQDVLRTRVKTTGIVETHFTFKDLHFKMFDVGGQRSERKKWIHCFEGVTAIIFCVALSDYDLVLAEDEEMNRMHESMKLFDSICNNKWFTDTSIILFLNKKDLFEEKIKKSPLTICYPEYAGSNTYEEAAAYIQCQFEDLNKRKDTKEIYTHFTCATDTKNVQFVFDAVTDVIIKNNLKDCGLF
# HTT aggregate: reduces HttQ103-GFP aggregates in PC12 cells | PC12 HttQ103-GFP aggregates, Acumen cytometry, 40 h | Potency, µM (doses to about 46.1 µM), for the others: at the top dose activity change, negative = inhibition, most hits filed as inhibitors | actives 1.1% (n = 220,000) | AID 1688; also: potency is read from the fitted curve at half-maximal effect; % is scaled to controls: 0 for no effect and ±100 for the full control effect; nearly all actives have a fitted effect of over 60% in size
#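 PC12 cells with ecdysone-inducible HTT exon1 Q103-GFP, induced by 100 nM tebufenozide, given compounds in a concentration series. GFP aggregates (1–25 um, 6 SD above background) counted in lysates by laser-scanning cytometry, 488 nm excitation.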
# HTT cytoprotect: cytoprotection in Huntington HTT-Q103 PC12 cell model; PC12 HTT-Q103 induced, cytoprotection, ATP luminescence, 40 h; Potency, µM (titrated, usually from 56.4 µM), for the others: cytoprotection (ATP increase), hits mostly activators; actives 0.14% (n = 230,000); AID 1471; also: potency is read from the fitted curve at half-maximal effect; % of control where 0% means no effect; nearly all actives have a fitted effect of over 45% in size
#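 ATP quantification (ATPlite) reports survival of PC12 cells in which tebufenozide, 100 nM final, switches on Htt exon 1 with 103 glutamines linked to GFP; compounds are titrated.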
# PNC assembly inh: inhibitors of perinucleolar compartment assembly. PC3M PTB-GFP, PNC prevalence imaging, 16 h; active compounds read low. actives 3.1% (n = 140,000). activity change (PNC), negative = inhibition, % at 10 µM. AID 2417;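 active = readout at or below -70, meaning at least 70% loss of cells showing the perinucleolar compartment, a nuclear body marking cancer cells; inconclusive = readout between -30 and a set limit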;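 also: plate controls were DMSO wells for no effect and camptothecin positive control wells for full effect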
#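 Compounds are pinned in duplicate onto adhered PC3M cells stably expressing GFP-tagged PTB and incubated 16 h at 37 C. Cells are then fixed, nuclei stained with Hoechst, and PNC-positive cells counted.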
# * = called active by the depositor; i = inactive; ? = inconclusive; nt = no result shown; [ ] = another dose, or the depositor's remark. This is a sample that favours compounds with a hit; in the whole collection about 11% have one here. Unless noted, calls follow the shape of the dose curve; as a rule, active = well fitted curve in the direction sought with a large enough effect; inconclusive = small, poorly fitted or top-dose-only effect, or another doubt; inactive = no such curve, though single readings can be large; an effect the other way counts as inactive or inconclusive.
SMILES,HPGD inh,ALDH1A1 block,GoLoco inh red,HTT aggregate,HTT cytoprotect,PNC assembly inh
COc1ccc(C(=O)Nc2ccc(N3CCN(C)CC3)cc2)cc1[N+](=O)[O-],nt,?,3%,12%,nt,nt
Cc1ccc2nc(SCC(=O)NCc3ccco3)[nH]c2c1,-14%,9%,11%,-8%,6%,-17
CCc1ccc2c(-c3cccc(Cl)c3)nc(=O)n(CC)c2n1,-12%,?,0%,nt,-12%,nt
CSc1ccccc1OC1CCN(Cc2ccccc2)CC1,-13%,-2%,13%,-13%,-1%[10 µM],-109*
Cc1ccc(NC(=S)NCCSc2ccc(Cl)cc2)cc1,nt,?,6%,?,-181%,nt
COc1cc(S(=O)(=O)Nc2cccc(C)c2)ccc1NC(=O)c1cccnc1,-8%,-17%,4%,1%,5%[10 µM],47
O=C1[C@H]2[C@H]3[C@H](O)[C@H](O)C/C(=N/OCc4ccccc4)[C@@H]3CC[C@@H]2C(=O)N1Cc1ccc2c(c1)OCO2,nt,-6%[13.5 µM],nt,nt,6%[10 µM],nt
O=[N+]([O-])c1ccccc1/C=C/C=N/Nc1ccc(S(=O)(=O)Nc2ccc(Cl)cc2)cc1[N+](=O)[O-],nt,-14%,28%,-14%,nt,nt
CCN(CC)S(=O)(=O)c1ccc(N2CCOCC2)c(NC(=O)CC23CC4CC(CC(Br)(C4)C2)C3)c1,-12%,-11%,9%,13%,21%[10 µM],-29
COc1cc(C(=O)N(Cc2ccco2)Cc2cc3ccccc3[nH]c2=O)cc(OC)c1OC,-19%,22µM*,10%,20%,9%,-2
COCCn1c(=O)c(-c2cc(F)cc(F)c2)nc2cnc(N3CCOCC3)nc21,nt,?,-6%,nt,-12%,nt
CC(C)(C)Cc1nnc(NS(=O)(=O)Cc2ccccc2)s1,-19%,25µM*,6%,10%,3%[10 µM],43
COC(=O)c1ccc(NC(=O)CN2C(=O)CNC2=O)cc1,-19%,18µM*,-21%,19%,30%,-26
Cc1ccc(C2(O)CN(c3ccccc3)C3=[N+]2CCS3)cc1 (configuration not stated),0%,1%,7%,?,15%[10 µM],12
COc1ccc(-c2cc(COc3ccccc3)on2)cc1,nt,5%,8%,-5%,-62%,nt
CCc1c2c(nc3cccc(SC)c13)COC2,?,?,11%,nt,-76%,nt
Fc1cccc(Cl)c1Cn1nnc(-c2ccc3c(c2)OCO3)n1,-24%,?,6%,-12%,-31%,-17
CC(C)Oc1cccc(C(=O)NC(=S)Nc2cccc(C(F)(F)F)c2)c1,-22%,18µM*,8%,17%,3%,-12
CCc1ccc(-c2nc(C(N)=O)c3[nH]c(=O)n(-c4ccccc4OC)c3n2)cc1,?,?,21%,-5%,-73%,-106*
CC(C)CC(=O)NC(=S)NNC(=O)c1ccc(NC(=O)C2CCCCC2)cc1,-17%,-5%,3%,-28%,45%[10 µM],32
Cc1cc([N+](=O)[O-])ccc1NCc1ccccc1[N+](=O)[O-],nt,18µM*,8%,-11%[9.22 µM],-11%[10 µM],nt
CCOC(=O)C1(Cc2ccc(OC)cc2)CCN(C(=O)CN2CCN(CC)CC2)CC1,nt,25µM*,3%,6%,-33%,nt
O=C(CSCc1cnn(-c2ccccc2)c1-n1cccc1)NCc1ccccn1,nt,9%,1%,4%,?,nt
COc1ccc(S(=O)(=O)NCC(c2cccnc2)N2CCN(c3ccccc3)CC2)cc1C (configuration not stated),-16%,13µM*,131%,4%[9.22 µM],-6%,50
CN1c2ccccc2C(C)(C)C12CC(c1ccc(Cl)c(S(=O)(=O)N3CCCC3)c1)=NO2 (configuration not stated),-7%,-9%,0%,-11%,nt,-121*
SMILES,HPGD inh,ALDH1A1 block,GoLoco inh red,HTT aggregate,HTT cytoprotect,PNC assembly inh
COC(=O)c1ccc(-c2nn(C)c(=O)c3ccccc23)cc1,?,?,5%,-5%,-7%[10 µM],-108*
CN1CCN(c2ncc3nc(-c4cc(F)cc(F)c4)c(=O)n(-c4ccccc4)c3n2)CC1,i,?,21%,nt,2%,nt
O=C(Nc1ccc(Cl)c(Cl)c1)N1CCSC1c1ccco1 (configuration not stated),22µM*,5µM*,0%,?,-42%,13
O=C(CSCc1ccccc1)N1CCN(Cc2ccc3c(c2)OCO3)CC1,-8%,-10%,5%,-12%,-14%[10 µM],-14
Cc1ccc(S(=O)(=O)N(C)Cc2cc3ccccc3[nH]c2=O)cc1,-22%,3%,5%,-13%,-10%[0.074 µM],-99*
O=C(NCc1cccc(C(F)(F)F)c1)C1CC(c2ccccc2C(F)(F)F)=NO1 (configuration not stated),nt,nt,1%,?,-95%[10 µM],nt
Cc1ccc(CN2CCN(CC3CC4C=CC3C4)CC2)cc1 (configuration not stated),-10%,?,7%,3.2µM*,-8%,?
CCCCCc1cc(O)c2c(C)cc(=O)oc2c1,-20%,1.8µM*,-13%,25µM*,-9%[10 µM],3
C=C(C[C@]1(C(=O)OC)CC2(CC=C(C)C)C(=O)C(C(=O)CC(C)C)=C(O)C(CC=C(C)C)(C1)C2=O)C(=O)OC (some centres not stated),-12%,5%,-1%,nt,?,nt
Cc1nn(Cc2cccc(C(=O)N3CCCC(C)C3)c2)c(C)c1[N+](=O)[O-] (configuration not stated),14µM*,?,19%,-13%,4%[10 µM],?
CC1(C)Cc2c(c(N3CCOCC3)nc3sc4c(NCc5ccco5)nnnc4c23)CS1,-26%,?,10%,21%,-33%,-81*
COC(=O)c1ccc2c(=O)n(CC3CCCO3)c(SCC(=O)Nc3ccccc3Cl)nc2c1 (configuration not stated),-9%,16%,4%,12%,10%[10 µM],19
COc1cc(OC)cc(C(=O)NC(=S)NCCc2ccccc2)c1,-11%,1.1µM*,-8%,-17%,-44%,33
COc1ccc(-n2c(Cc3cccn3C)nnc2SCC(=O)Nc2ccccc2)cc1,-14%,14µM*,13%,12%,3%[10 µM],?
CN(C)c1ccc(/C=N/NC(=O)c2sccc2-n2cccc2)cc1,nt,20µM*,1%,31%,-33%,nt
CNc1cc(N2CCCCCC2)ccc1[N+](=O)[O-],?,10µM*,-11%,8%,-3%,35
N#CC1=C(N)N(c2ncn[nH]2)C2=C(C(=O)CCC2)C1c1ccccc1 (configuration not stated),nt,3%,11%,-8%,-17%,nt
Cc1ccc2nc(C(F)(F)F)c(C#N)c(N)c2c1,-14%,1%,9%,?,26%,-22
COC(=O)CN(C)C1CC(=O)N(c2ccc(Cl)cc2)C1=O (configuration not stated),-22%,3.2µM*,-31%,-6%,2%,14
O=C1/C(=C/c2ccco2)CCc2ccccc21,-7%,28µM*,9%,14%,?,-17
Cc1cc(C)nc(NS(=O)(=O)c2ccc(NC(=O)CN3C(=O)c4ccccc4C3=O)cc2)n1,-6%,6%,-2%,-1%,10%,-92*
CCOCC(=O)Nc1nc2c(s1)C(=O)CC(C)(C)C2,?,?,-3%,-26%,-9%,-15
O=C(N/N=C/c1c(Cl)cccc1Cl)c1ccc(F)cc1,-3%,11%,-3%,6%,-11%,3
